Measured values: PubChem BioAssay AID492947 (National Center for Advancing Translational Sciences (NCATS), 2010)
The whole screen tested about 330,000 compounds, of which about 80 (0.02%) were called active. This is one part of a sample in which actives are shown more often than they occur. Calls come from the whole dose curve; as a rule, active = well fitted activation curve with a large enough effect; inconclusive = small, poorly fitted or top-dose-only effect; inactive = flat fitted curve, though single readings scatter. Square brackets hold non-standard residues; d marks the D form. Peptide text beside a SMILES is read from it. * marks the point of attachment. PhAc = O=C(Cc1ccccc1)*

What follows are compounds tested against Beta-2 adrenergic receptor (Homo sapiens) (UniProt P07550) (assay: qHTS assay of beta-arrestin-biased ligands of beta2-adrenergic receptor). Conditions: beta-arrestin recruitment to beta2AR, cell-based reporter; series mostly up to 46.1 µM; activation: at the top concentration.
Beta-2 adrenergic receptor (Homo sapiens), sequence (P07550 whole entry, looked up): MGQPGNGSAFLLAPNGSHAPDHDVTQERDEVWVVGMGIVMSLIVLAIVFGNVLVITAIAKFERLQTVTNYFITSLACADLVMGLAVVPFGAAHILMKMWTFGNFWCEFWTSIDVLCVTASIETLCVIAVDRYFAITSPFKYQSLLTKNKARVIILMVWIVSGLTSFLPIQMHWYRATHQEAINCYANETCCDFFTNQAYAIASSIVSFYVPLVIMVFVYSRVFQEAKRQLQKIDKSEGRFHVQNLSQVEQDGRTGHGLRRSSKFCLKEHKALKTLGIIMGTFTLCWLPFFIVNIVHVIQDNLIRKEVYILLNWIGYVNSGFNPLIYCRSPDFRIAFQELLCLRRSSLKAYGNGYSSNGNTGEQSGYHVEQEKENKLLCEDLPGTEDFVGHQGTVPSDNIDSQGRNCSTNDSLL
From the text: NIH Molecular Libraries Probe Production Network [MLPCN]
NIH Chemical Genomics Center [NCGC]
PI: Bryan Roth and Bob Lefkowitz
The concept of biased agonism is an emerging concept of molecular pharmacology which proposes that seven transmembrane receptors (7TMRs) or G protein-coupled receptors (GPCRs), exist in multiple signaling conformations and complexes and that ligands (either agonists or antagonists) can induce signaling biased responses for distinct signal transduction cascades.
Furthermore, accumulating evidence over the last decade has drawn attention to a novel function of beta-arrestins as signal transducers that scaffold various signaling molecules upon activation of 7TMRs. […] This beta-arrestin-biased signaling presumably leads to distinct physiological outcomes from those by G protein activation.
Additionally, the active receptor conformations which […] on this beta-arrestin signaling are likely different from those activating G protein signaling
The goal of this screening project will be to discover and optimize novel beta-arrestin-biased ligands for beta2-AR signaling. A luminescent cell-based assay for beta2-AR-mediated agonism, known as the Tango assay, has been validated in which ligand binding of a recombinant beta2-AR and subsequent recruitment of a recombinant beta-arrestin lead to the release of the transcriptional activator tTA, which upregulates transcription of a tTA-responsive luciferase gene. […] Compounds were screened as a concentration-titration series that ranged from 46 microM to 0.6 nM.
NCGC Assay Protocol Summary:
Tango cells were dispensed into white, solid, tissue-culture-treated 1536-well plates at 1500 cells/well in DMEM, containing 1% fetal bovine serum (FBS). Then, 23 nL of compounds or DMSO were delivered to each well using a pin tool. Plates were incubated at 37 degrees C, 5% CO2 for 18 hr. Then 2.5 uL luminescent substrate mix (in-house prepared: 150 mM Tris-Cl, pH 7.6, 3 mM MgCl2, 1% Triton X-100, 5 mM DTT, 0.5 mM CoA, 0.15 mM ATP, 0.44 mM D-luciferin, final concentrations) was added to each well. Plates were then incubated for 15 minutes at room temperature, and subsequently measured on a ViewLux plate reader for luminescent signal using a clear filter with a 10 second exposure and 2x binning. The %Activity was determined from the corrected luminescence values.
Concentration-response curves were fitted to the signals arising from the resulting luminescence. The concentration-effect curves were then classified based on curve quality (r2), response magnitude and degree of measured activity, and compounds were subsequently categorized based on their curve class.
Keywords: biased agonism, beta2-AR, beta-arrestin, GPCR, 7TMR, Tango, luminescence, MLSMR, MLPCN, NIH Roadmap, qHTS, NCGC
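Note: 0% = DMSO controls and full agonism = EC100 isoproterenol or metaproterenol; nearly all actives have a fitted effect of over 65% in size.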

Row | Structure (SMILES) | activation
1 | COc1ccc2c(-c3ccccc3)cc(SCC(=O)N(C)C3CCS(=O)(=O)C3)nc2c1 (stereo not given) | -1.89% (inactive)
2 | CC(C(=O)N1CCOCC1)N1c2cccc3cccc(c23)S1(=O)=O (stereo not given) | -0.178% (inactive)
3 | CC(C)C[C@@H](NC(=O)[C@H]1CCCN1C(=O)Cc1ccccc1)C(N)=O (PhAc-[dP]-[dL]-NH2) | 0.667% (inactive)
4 | C[C@H](CO)N1C[C@H](C)[C@@H](CN(C)C(=O)Nc2ccc3c(c2)OCO3)Oc2c(cccc2N(C)C)C1=O | -0.0114% (inactive)
5 | CCn1ccnc1CN1CCCC(C(=O)c2ccc3c4c(cccc24)CC3)C1 (stereo not given) | 7.21% (inactive)
6 | CSCC[C@H](NC(=O)NC1CCCC1)C(=O)O | 0.222% (inactive)
7 | Cc1ccc(S(=O)(=O)N(C)CC(=O)NCCc2c[nH]c3ccccc23)cc1 | -0.865% (inactive)
8 | Cn1cc(CCC(=O)NC2CC2)c2ccccc21 | -0.249% (inactive)
9 | Cc1ccccc1N1CCN(C2CCCN(C(=O)c3cn4c(C)cccc4n3)C2)CC1 (stereo not given) | 0.177% (inactive)
10 | C/C=C/C(=O)Nc1nnc(C(C)C)s1 | 0.101% (inactive)
11 | COc1ccc(CS(=O)/C(Cl)=C(/Cl)C(=O)Nc2ccc(OC)nc2)cc1 (stereo not given) | -0.108% (inactive)
12 | C=C1CCN([C@H](C(=O)NCc2cc(OC)c(OC)c(OC)c2)C(C)C)S(=O)(=O)c2ccccc21 | 0.37% (inactive)
13 | Cc1cccc(C(=O)NNC(=O)CSc2nnc(C(C)C)n2C)c1 | 0.405% (inactive)
14 | NS(=O)(=O)c1cc2c(cc1Cl)NC(C(Cl)Cl)NS2(=O)=O (stereo not given) | -0.908% (inactive)
15 | C=CCN(c1ccccc1C(=O)NCC(=O)OCC)S(=O)(=O)c1ccc(C)cc1 | -0.554% (inactive)
16 | CCOC(=O)c1c(-c2cccc(N)c2)cn2ccccc12 | -0.239% (inactive)
17 | Cc1ccc(NC(=S)NCCc2ccc(Cl)cc2)c(C)c1 | -0.056% (inactive)
18 | Cc1cc(Cl)ccc1NC(=S)N1CCC(C(N)=O)(N2CCCCC2)CC1 | -0.676% (inactive)
19 | O=C(Oc1ccc(Br)cc1C(=S)N1CCOCC1)c1cccc([N+](=O)[O-])c1 | 0.418% (inactive)
20 | O=C1CSc2ccc(S(=O)(=O)NCc3ccccc3)cc2N1 | 0.128% (inactive)
21 | CCCOc1ccc(-c2c(C(=O)N/N=C/c3ccco3)nnn2-c2nonc2N)cc1 | -0.534% (inactive)
22 | CC1CC1C(=O)OCC(=O)Nc1cccc(F)c1 (stereo not given) | -0.288% (inactive)

Row | Structure (SMILES) | activation
23 | Cc1nnc(SCC(=O)Nc2ccc(S(=O)(=O)Nc3ccc(Cl)nn3)cc2)s1 | -0.792% (inactive)
24 | Cc1cc(S(=O)(=O)c2cc3ccc(O)c(C)c3oc2=O)ccc1F | 0.271% (inactive)
25 | CCCCOC(=O)Nc1nccs1 | 0.2% (inactive)
26 | Cc1ccc(CN2CCN(Cc3ccc(OCCO)cc3)CC2CCO)o1 (stereo not given) | -0.418% (inactive)
27 | COC(=O)CN1C(=O)C(C)(C)Oc2ccc(C(=O)Nc3cccc(OC)c3)cc21 | 0.44% (inactive)
28 | CC1CCC2(CC1)NC(=O)N(Cc1nnc(-c3cccs3)o1)C2=O (stereo not given) | 0.245% (inactive)
29 | CCO[C@H]1OC(C(=O)N2CCCCCCC2)=C[C@@H](c2ccc(C(F)(F)F)cc2)[C@@H]1CCCO | -0.332% (inactive)
30 | CC1CCC(C(C)C)C(=O)/C1=C\c1ccc(NC(=O)CCC(=O)O)cc1 (stereo not given) | -0.303% (inactive)
31 | Cc1cccc(N(C(=O)Cn2nnc(-c3ccc(C)o3)n2)C(C(=O)NC2CCCC2)c2ccncc2)c1 (stereo not given) | -1.02% (inactive)
32 | CCCN1CCN(C(=O)Cn2ncc3ccccc32)CC1 | -1.82% (inactive)
33 | Cc1c(Cl)cccc1NC(=O)NCc1ccc(C)n1C | 0.368% (inactive)
34 | CCOC(=O)c1c(NC(=O)Cn2nc(C(F)(F)F)cc2C)sc2c1CCC2 | -0.382% (inactive)
35 | Cc1nn(-c2ccccc2)c(NC(=O)c2cccs2)c(-c2ccc(Cl)cc2)c1=O | -0.018% (inactive)
36 | Cn1c(SCC(=O)Nc2ccc(Cl)cc2)nc(O)cc1=O | -0.732% (inactive)
37 | COc1ccc(NC(=O)C2CCC(CNS(=O)(=O)c3csc(C(N)=O)c3)CC2)cc1OC (stereo not given) | 0.217% (inactive)
38 | O=S(=O)(NC1CCCCC1)c1ccc(F)c2ccccc12 | -0.345% (inactive)
39 | O=C(Nc1cc(-c2nn(CC(=O)N3CCCCC3)c(=O)c3ccccc23)ccc1N1CCOCC1)c1ccc(Cl)cc1 | -0.799% (inactive)
40 | O=C(O)c1cccnc1Sc1ncnc2sc3c(c12)CCC3 | -0.363% (inactive)
41 | COc1ccc(OC)c(CNC(=O)c2cc(=O)[nH]c3ccc(S(=O)(=O)N4CCCC4)cc23)c1 | 0.0882% (inactive)
42 | CCn1cc(C(=O)Nc2cc(C)ccc2C)c(=O)c2ccc(C)nc21 | 0.25% (inactive)
43 | COc1ccc(CC(NC(C)=O)C(=O)NC2CCN(C(=O)C3CC3)CC2)cc1OC (stereo not given) | 0.0754% (inactive)
44 | O=C(O)C1CCCN1S(=O)(=O)c1ccc2c(c1)CCC2 (stereo not given) | -0.269% (inactive)

Row | Structure (SMILES) | activation
45 | COc1ccc(-n2nnnc2SCC(=O)NCc2cccs2)cc1 | 0.169% (inactive)
46 | Cc1ccsc1C(=O)OCC(=O)NCCc1ccccc1 | -0.289% (inactive)
47 | CCOC(=O)Cc1ncccc1C(=O)Nc1ccc(OC(F)(F)F)cc1 | 0.342% (inactive)
48 | O=C(CN(Cc1ccccc1)C(=O)c1ccc2c(c1)OCCO2)NCc1ccc2c(c1)OCO2 | -0.348% (inactive)
49 | COc1ccc(OCC(=O)NCCc2ccc(S(N)(=O)=O)cc2)cc1 | -0.147% (inactive)
50 | CCCOc1ccc(Cc2c(Cl)nc(SC)nc2NC)cc1 | 0.211% (inactive)
51 | Cc1ccc(S(=O)(=O)N2CCN(C(=O)CCC(=O)NC3CCCc4ccccc43)CC2)cc1 (stereo not given) | -0.327% (inactive)
52 | O=S(=O)(Cc1ccccc1)c1nc2ccccc2n1Cc1ccccn1 | -0.237% (inactive)
53 | CC(=O)Nc1ccc(S(=O)(=O)Nc2ccc(-c3ccc4nnc(C)n4n3)cc2)cc1 | -0.447% (inactive)
54 | Cc1noc(C)c1C(=O)OCC(=O)N1CCN(S(=O)(=O)c2ccc3ccccc3c2)CC1 | -0.677% (inactive)
55 | COC(=O)[C@H](CC(C)C)NC(=O)N1CCCCC1C (stereo not given in full) | -0.413% (inactive)
56 | O=S(=O)(O)CCN1CCOCC1 | -0.0424% (inactive)
57 | COc1ccc(/C(O)=C2/C(=O)C(=O)N(CC3CCCO3)C2c2ccc(OC)c(OC)c2)cc1 (stereo not given) | -0.248% (inactive)
58 | NC1=NC2(CCCCC2)N(c2ccc(F)cc2F)C(N)=N1 | 0.0396% (inactive)
59 | c1ccc(-c2cnc(CN3CCN(c4ccccc4)CC3)o2)cc1 | -1.12% (inactive)
60 | CSc1nc2nc3c(c(=O)n2[nH]1)CCC3 | 0.387% (inactive)
61 | COCCn1c(SCC(=O)Nc2cc(OC)ccc2OC)nc2c(c1=O)SC(C)C2 (stereo not given) | -0.395% (inactive)
62 | O=C(NCCc1ccc(C(F)(F)F)cc1)c1ccc2c(c1)OCO2 | 0.112% (inactive)
63 | Cc1ccc(S(=O)(=O)NCCC(=O)NNC(=O)C2COc3ccccc3O2)cc1 (stereo not given) | -0.347% (inactive)
64 | CCC1SC(CC)C(=O)N(CC(=O)NC2CCCCC2)C1=O (stereo not given) | 0.0877% (inactive)
65 | COc1ccc2c(c1)CCc1cn3ncc(C#N)c3nc1-2 | -0.718% (inactive)
